Several values for one entry are separate records, joined by “and”; a condition that tells them apart may be missing. Identical values can stand only once. Some structures have more than one record in an assay (separate samples or runs), and their calls can disagree. Activity calls are given as the source filed them. How the source made its calls: active means hit-call score of the fitted dose curve at least 0.9, where 1 is the maximum; inactive means score below 0.9.
Key:
[1] = BSK_CASM3C_SRB: Viability Assessment in the BioMAP Diversity Plus: CASM3C Assay (AID 2283050); conditions: primary human coronary artery smooth muscle cells;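 further: cells exposed to compound for 24 h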
[2] = read-out: Thrombomodulin, THBD (gene 7056); test: BSK_CASM3C_Thrombomodulin: BioMAP Diversity Plus: CASM3C Assay for Thrombomodulin Biomarker Activity (AID 2283051); conditions: primary human coronary artery smooth muscle cells; actives raise or lower the signal;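 further: thrombomodulin protein level measured by ELISA 24 h after dosing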
[3] = read-out: Tissue Factor, F3 (gene 2152); test: BSK_CASM3C_TissueFactor: BioMAP Diversity Plus: CASM3C Assay for Tissue Factor Biomarker Activity (AID 2283052); conditions: primary human coronary artery smooth muscle cells; actives raise or lower the signal;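 further: cell surface tissue factor protein level read by ELISA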
[4] = read-out: Interferon-gamma inducible Protein 10 (IP10), CXCL10 (gene 3627); test: BSK_hDFCGF_IP10: BioMAP Diversity Plus: hDFCGF Assay for Interferon-gamma inducible Protein 10 (IP10) Biomarker Activity (AID 2283053); conditions: primary human foreskin fibroblasts; actives raise or lower the signal
Summary of the method: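 Primary foreskin fibroblasts, human; 24 h compound exposure; IP-10 by ELISA; bidirectional fit vs DMSO.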

[5] = read-out: Urokinase-type plasminogen activator receptor (uPAR), PLAUR (gene 5329); test: BSK_CASM3C_uPAR: BioMAP Diversity Plus: CASM3C Assay for Urokinase-type plasminogen activator receptor (uPAR) Biomarker Activity (AID 2283054); conditions: primary human coronary artery smooth muscle cells; actives raise or lower the signal;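 further: cell-surface uPAR protein level quantified by ELISA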
[6] = read-out: Vascular cell adhesion molecule 1 (VCAM1), VCAM1 (gene 7412); test: BSK_CASM3C_VCAM1: BioMAP Diversity Plus: CASM3C Assay for Vascular cell adhesion molecule 1 (VCAM1) Biomarker Activity (AID 2283055); conditions: primary human coronary artery smooth muscle cells; actives raise or lower the signal;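 further: VCAM-1 protein level quantified by ELISA on the cells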
[7] = read-out: Collagen III, COL3A1 (gene 1281); test: BSK_hDFCGF_CollagenIII: BioMAP Diversity Plus: hDFCGF Assay for Collagen III Biomarker Activity (AID 2283056); conditions: primary human foreskin fibroblasts; actives raise or lower the signal
Summary of the method: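 hDFCGF primary human dermal fibroblasts; 24 h chemical exposure; collagen III by ELISA; bidirectional curve fit vs DMSO baseline (gain or loss of signal).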

[8] = read-out: Epidermal growth factor receptor (EGFR), EGFR (gene 1956); test: BSK_hDFCGF_EGFR: BioMAP Diversity Plus: hDFCGF Assay for Epidermal growth factor receptor (EGFR) Biomarker Activity (AID 2283057); conditions: primary human foreskin fibroblasts; actives raise or lower the signal
Summary of the method: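 hDFCGF system, primary human foreskin fibroblasts; compound 24 h; EGFR measured by ELISA; DMSO = negative control/baseline; bidirectional fitting.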

[9] = read-out: Interleukin-8 (IL8), CXCL8 (gene 3576); test: BSK_hDFCGF_IL8: BioMAP Diversity Plus: hDFCGF Assay for Interleukin-8 (IL8) Biomarker Activity (AID 2283058); conditions: primary human foreskin fibroblasts; actives raise or lower the signal
Summary of the method: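 ELISA read-out of IL-8 from primary human foreskin fibroblast cultures taken 24 h after dosing; values are bidirectional fits relative to DMSO vehicle.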

[10] = BSK_hDFCGF_Proliferation: Cell Proliferation Assessment in the BioMAP Diversity Plus: hDFCGF Assay (AID 2283059); conditions: primary human foreskin fibroblasts;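 further: curves fitted for both rise and fall of signal versus DMSO baseline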
Summary of the method: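 Sub-confluent human foreskin fibroblast cultures receive test chemical […]. Relative cell number is quantified by sulforhodamine B staining (0.1%, after 10% TCA fixation) at 560 nm, with bidirectional fitting referenced to DMSO.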

[11] = read-out: Macrophage colony-stimulating factor (MCSF), CSF1 (gene 1435); test: BSK_hDFCGF_MCSF: BioMAP Diversity Plus: hDFCGF Assay for Macrophage colony-stimulating factor (MCSF) Biomarker Activity (AID 2283060); conditions: primary human foreskin fibroblasts; actives raise or lower the signal
Summary of the method: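 ELISA read-out of M-CSF in human dermal foreskin fibroblast cultures, 24 h after chemical dosing; gain or loss of signal fitted bidirectionally relative to DMSO baseline.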

[12] = BSK_hDFCGF_SRB: Viability Assessment in the BioMAP Diversity Plus: hDFCGF Assay (AID 2283061); conditions: primary human foreskin fibroblasts;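 further: cells exposed to compound for 24 h before the read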
Summary of the method: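 Primary human foreskin fibroblasts; 24 h post-dose; fixed 10% TCA, stained 0.1% SRB, A560 read; total protein as overt cytotoxicity measure; curves fit bidirectionally vs DMSO control.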

[13] = read-out: TIMP metallopeptidase inhibitor 1 (TIMP1), TIMP1 (gene 7076); test: BSK_hDFCGF_TIMP1: BioMAP Diversity Plus: hDFCGF Assay for TIMP metallopeptidase inhibitor 1 (TIMP1) Biomarker Activity (AID 2283062); conditions: primary human foreskin fibroblasts; actives raise or lower the signal
Summary of the method: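 ELISA readout of TIMP-1 from human dermal foreskin fibroblast cultures 24 h post-dosing. Curves were fitted in both directions against DMSO baseline, with SRB total-protein staining in parallel cultures as a cytotoxicity check.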

[14] = read-out: Monokine induced gamma interferon (MIG), CXCL9 (gene 4283); test: BSK_hDFCGF_MIG: BioMAP Diversity Plus: hDFCGF Assay for Monokine induced gamma interferon (MIG) Biomarker Activity (AID 2283063); conditions: primary human foreskin fibroblasts; actives raise or lower the signal
Summary of the method: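 Fibroblasts (human foreskin, primary) dosed, 24 h, MIG by ELISA; fit bidirectional vs DMSO.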

[15] = read-out: Matrix Metallopeptidase 1 (MMP1), MMP1 (gene 4312); test: BSK_hDFCGF_MMP1: BioMAP Diversity Plus: hDFCGF Assay for Matrix Metallopeptidase 1 (MMP1) Biomarker Activity (AID 2283064); conditions: primary human foreskin fibroblasts; actives raise or lower the signal
Summary of the method: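 Primary human foreskin fibroblasts in the hDFCGF system were dosed with test chemical, and MMP1 was measured by ELISA 24 h later. Values come from bidirectional curve fitting against the DMSO baseline.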

[16] = read-out: Vascular cell adhesion molecule 1 (VCAM1), VCAM1 (gene 7412); test: BSK_hDFCGF_VCAM1: BioMAP Diversity Plus: hDFCGF Assay for Vascular cell adhesion molecule 1 (VCAM1) Biomarker Activity (AID 2283065); conditions: primary human foreskin fibroblasts; actives raise or lower the signal;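 on AC50: VCAM-1 protein level quantified by ELISA after 24 h chemical exposure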
Summary of the method: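 ELISA read-out of VCAM-1 on human skin fibroblasts, 24 h post-dose; gain or loss of signal fitted bidirectionally against DMSO baseline.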

[17] = read-out: Plasminogen activator inhibitor-1 (PAI1), SERPINE1 (gene 5054); test: BSK_hDFCGF_PAI1: BioMAP Diversity Plus: hDFCGF Assay for Plasminogen activator inhibitor-1 (PAI1) Biomarker Activity (AID 2283066); conditions: primary human foreskin fibroblasts; actives raise or lower the signal
Summary of the method: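 Primary dermal fibroblasts (human foreskin), hDFCGF system; compound 24 h; PAI-1 by ELISA; bidirectional fit vs DMSO control.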

[18] = read-out: Intercellular Adhesion Molecule 1 (ICAM1), ICAM1 (gene 3383); test: BSK_KF3CT_ICAM1: BioMAP Diversity Plus: KF3CT Assay for Intercellular Adhesion Molecule 1 (ICAM1) Biomarker Activity (AID 2283067); conditions: primary human keratinocytes with fibroblasts; actives raise or lower the signal
Summary of the method: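 ELISA readout of ICAM-1; KF3CT human skin co-culture (keratinocytes + foreskin fibroblasts), 24 h post-dose; gain/loss fit vs DMSO baseline.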

[19] = read-out: Interferon-gamma inducible Protein 10 (IP10), CXCL10 (gene 3627); test: BSK_KF3CT_IP10: BioMAP Diversity Plus: KF3CT Assay for Interferon-gamma inducible Protein 10 (IP10) Biomarker Activity (AID 2283068); conditions: primary human keratinocytes with fibroblasts; actives raise or lower the signal
Summary of the method: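 ELISA read-out of IP-10 after 24 h chemical dosing of human skin primary co-culture (keratinocytes, foreskin fibroblasts). Gain or loss of signal relative to DMSO, bidirectional curve fit.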

[20] = BSK_KF3CT_SRB: Viability Assessment in the BioMAP Diversity Plus: KF3CT Assay (AID 2283069); conditions: primary human keratinocytes with fibroblasts;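 further: total protein by sulforhodamine B staining as a cytotoxicity measure; read 24 h after compound addition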
Summary of the method: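 Human primary keratinocyte plus foreskin fibroblast co-culture exposed to chemicals for 24 h. Total protein measured by 0.1% sulforhodamine B staining after 10% TCA fixation, read at 560 nm; bidirectional fitting versus DMSO baseline.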

Measured: AC50

Nc1ccn([C@@H]2O[C@H](CO)[C@@H](O)[C@@H]2O)c(=O)n1
active: [10] 0.615 µM
inactive: all other assays above

Cc1cccc(O)c1C
not listed: [19]
inactive: all other assays above

Cc1ccc(S(=O)(=O)NC(=O)NN2CCCCCC2)cc1
inactive: all assays above

OC[C@H]1O[C@@H]2O[C@H]3[C@H](O)[C@@H](O)[C@@H](O[C@H]4[C@H](O)[C@@H](O)[C@@H](O[C@H]5[C@H](O)[C@@H](O)[C@@H](O[C@H]6[C@H](O)[C@@H](O)[C@@H](O[C@H]7[C@H](O)[C@@H](O)[C@@H](O[C@H]1[C@H](O)[C@H]2O)O[C@@H]7CO)O[C@@H]6CO)O[C@@H]5CO)O[C@@H]4CO)O[C@@H]3CO
inactive: all assays above

O=S1(=O)CCCO1
inactive: all assays above

CCOc1ccc2[nH]cc(C(=O)NCc3ccccc3)c(=O)c2n1
active: [8] 3.97 µM
inactive: all other assays above

CCCCCCCCCC
not listed: [19]
inactive: all other assays above

NCC(F)(F)C(F)(F)C(F)(F)C(F)(F)F
inactive: all assays above

O=C(O)c1cccc(C[C@@H]2COc3ccc(OCc4nc5cc(F)ccc5s4)cc3[C@@H]2O)c1
active: [11] 13.8 µM
inactive: all other assays above

O=C(O)c1cccc(C(=O)O)c1
active: [3] 0.357 µM
not listed: [19]
inactive: all other assays above

C=CCc1cc(S(=O)(=O)c2ccc(O)c(CC=C)c2)ccc1O
inactive: [2] | [8]
active: [1] 31.2 µM | [3] 36.7 µM | [4] 29 µM | [5] 21.7 µM | [6] 35.7 µM | [7] 6.52 µM | [9] 34.4 µM | [10] 9.21 µM | [11] 27 µM | [12] 14.8 µM | [13] 26.4 µM | [14] 30.7 µM | [15] 31 µM | [16] 15 µM | [17] 10.2 µM | [18] 23.7 µM | [19] 13.8 µM | [20] 26.5 µM

FC(F)(F)COC(OCC(F)(F)F)OCC(F)(F)F
inactive: all assays above

c1ccc2cc3ccccc3cc2c1
not listed: [19]
inactive: all other assays above

COc1cc2c(c(OC)c1OC)-c1ccc(OC)c(=O)cc1[C@@H](NC(C)=O)CC2
active: [4] 4.08 µM | [6] 0.579 µM | [10] 1 µM | [15] 2.82 µM | [16] 2.32 µM
inactive: all other assays above

O=C(NO)C1(NS(=O)(=O)c2ccc(Oc3ccc(F)cc3)cc2)CCOCC1
not listed: [19]
inactive: all other assays above

Cn1cc[nH]c1=S
inactive: all assays above

FC(F)(F)C(F)(F)C(F)(F)C(F)(F)C(F)(F)C(F)(F)I
active: [4] 30 µM | [7] 30 µM | [10] 50.7 µM | [16] 48.3 µM
inactive: [1] | [2] | [3] | [4] | [5] | [6] | [7] | [9] | [10] | [11] | [12] | [13] | [14] | [15] | [16] | [17] | [18] | [19] | [20]

CC1(C)C(=O)N(Cl)C(=O)N1Cl
not listed: [19]
inactive: all other assays above

CCCCCCCCN(C)C
not listed: [19]
inactive: all other assays above

OC(O)(C(F)C(O)(O)C(F)(F)F)C(F)(F)F
inactive: [1] | [2] | [4] | [5] | [6] | [7] | [8] | [9] | [11] | [12] | [13] | [15] | [17] | [18] | [19] | [20]
active: [3] 19 µM and 13.4 µM | [4] 19.6 µM | [10] 9.21 µM and 7.73 µM | [14] 30 µM and 36.3 µM | [16] 1.12 µM and 13 µM

C[C@@H](Oc1ccc(CNC(=O)c2cccnc2Oc2ccc3c(c2)OCO3)c(F)c1)C(=O)O
not listed: [19]
inactive: all other assays above

COS(C)(=O)=O
inactive: all assays above

OCc1c[nH]c2ccccc12
active: [2] 0.184 µM | [10] 23.8 µM | [15] 0.655 µM | [16] 3.97 µM | [17] 4.75 µM
not listed: [19]
inactive: all other assays above

CCCCCCCCCCCCCCO
active: [1] 30.2 µM | [2] 31.5 µM | [3] 31.5 µM | [4] 28.3 µM | [5] 33.3 µM | [6] 20 µM | [7] 11 µM | [9] 33.3 µM | [10] 12.2 µM | [11] 24.9 µM | [12] 30.2 µM | [14] 10.8 µM | [16] 20 µM | [17] 27 µM
inactive: [8] | [13] | [15] | [18] | [19] | [20]

CCCCCCCC/C=C\CCCCCCCC(=O)OC[C@@H](O)[C@H]1OC[C@H](O)[C@H]1O
inactive: all assays above
